Measurements taken from the supplement of paper PMC7156485.
± gives the standard deviation of the averaged measurements.

Test system: TDF
Experiment: cell number relative to DMSO (% of DMSO); higher = more cells (less growth inhibition / toxicity)
Conditions: concentration: 10 µM; 24 h
Outline: (§1)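 Cells were seeded at 800 per well in 384-well plates with RPMI containing 10% FBS; both HCC1569 and TDF lines were used. Compounds were added at 10 µM for 24 h at 37 °C, in triplicate, before fixation in 3.7% formaldehyde and staining with a rabbit anti-H1.0 antibody, an AlexaFluor 647 secondary and DAPI. H1.0 nuclear intensity or cell number is reported as percent of the plate control using the median of replicates, and HCC1569 values were smoothed for positional effects.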
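Throughout, for H1.0 immunofluorescence intensity relative to DMSO: TDF is a line of transformed human dermal fibroblasts of mesenchymal origin.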
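Throughout, for cell number relative to DMSO: TDF denotes transformed human dermal fibroblasts of mesenchymal origin.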

SMILES | cell number
O=Nc1ccc2oc(=O)ccc2c1 [6-Nitroso-1,2-benzopyrone] | 103
O=C(NC(Cc1ccccc1)C(=O)CCl)OCc1ccccc1 [Z-L-Phe chloromethyl ketone] | 52.5
Cc1oncc1C(=O)Nc1ccc(C(F)(F)F)cc1 [Leflunomide] | 107 ± 3.5
CC(C)CCNC(C)C1CCC2C3CC=C4CC(O)CCC4(C)C3CCC12C (centres undefined) [22-Azacholesterol] | 98.5
CC(C)c1cc(C(C)C)c(-c2csc(N(CCN(C)C)Cc3cccnc3)n2)c(C(C)C)c1 | 55.2

Test system: TDF
Experiment: H1.0 immunofluorescence intensity relative to DMSO (% of DMSO); higher = stronger H1.0 induction, active = 120 or more
Conditions: concentration: 10 µM; 24 h
Outline: as §1

SMILES | H1.0 immunofluorescence intensity
O=c1nc[nH]c2c1ncn2C1CCC(CO)O1 (centres undefined) [Didanosine] | 95.7 (inactive)
NCCCC(=O)O | 108 (inactive)
CNc1ncnc2c1ncn2C1OC(CO)C(O)C1O (centres undefined) [N6-Methyladenosine] | 93.9 (inactive)
Brc1c(Br)c(Br)c2n[nH]nc2c1Br [TBB - 4,5,6,7-Tetrabromobenzotriazole] | 99.2 (inactive)
Cn1c(=O)c2c(ncn2Cc2ccc(C(C)(C)C)cc2)n(C)c1=O | 106 (inactive)
O=C1Nc2cc(Br)ccc2C1=C1N=c2ccccc2=C1NO [(2'Z,3'E)-6-Bromoindirubin-3'-oxime] | 118 (inactive)
COc1ccc(C2CC(=O)c3c(O)cc(OC4OC(CO)C(O)C(O)C4OC4OC(C)C(O)C(O)C4O)cc3O2)cc1O (centres undefined) [Neohesperidin] | 107 (inactive)
CCCCCCCCCCCC=CCCCCCC(=O)O [7(E)-Nonadecenoic acid] | 96.9 (inactive)
CCCCNC(=O)NS(=O)(=O)c1ccc(C)cc1 [Tolbutamide] | 93 (inactive)
CCCCCC=CCC1OC1C(O)C=CCC=CCCCC(=O)O (centres undefined) [Hepoxilin B3] | 95.2 (inactive)
CCN(CC)CCNC(=O)c1c(C)[nH]c(C=C2C(=O)Nc3ccc(F)cc32)c1C [Sunitinib] | 106 (inactive)
O=C(c1ccccc1)c1ccc(N2CCOCC2)cc1O [DNA-PK Inhibitor V] | 91.7 (inactive)
CCN1CCN(C(=O)NC(C(=O)NC2C(=O)N3C(C(=O)O)=C(CSc4nnnn4C)CSC23)c2ccc(O)cc2)C(=O)C1=O (centres undefined) [Cefoperazone acid] | 91.9 (inactive)
CCCCCC=CCC=CCC=CC=CC1CCCC(=O)O1 (racemic) | 98.2 (inactive)
Cn1c(-c2ccc3c(c2)OCO3)cc(=O)c2ccccc21 [Graveoline] | 101 (inactive)
CCc1nn(CCCN2CCN(c3cccc(Cl)c3)CC2)c(=O)n1CCOc1ccccc1 | 95.3 (inactive)
O[C@@H]1[C@@H](O)[C@H](OC/C=C/c2ccccc2)O[C@H](CO[C@@H]2OC[C@H](O)[C@H](O)[C@H]2O)[C@H]1O | 100 (inactive)
Cc1ccc(S(=O)(=O)NC(=O)NN2CCCCCC2)cc1 [Tolazamide] | 93.2 (inactive)
Cc1c(C)c2c(c(C)c1OC(=O)CCC(=O)O)CCC(C)(CCCC(C)CCCC(C)CCCC(C)C)O2 (centres undefined) [Tocopherol succinate] | 94.4 (inactive)
CCCCCCC=CCCCCCCCCC(=O)O [10(E)-Heptadecenoic acid] | 98.4 (inactive)
COc1ccc(-c2nn3c(-c4ccccn4)nnc3s2)cc1OC | 97.3 (inactive)
CCCCCCCCCC(=O)O [Decanoic acid] | 100 (inactive)
Cc1cnc(Nc2ccc(N3CCN(C)CC3)cc2)nc1Nc1cccc(S(=O)(=O)NC(C)(C)C)c1 | 97.9 (inactive)
CCCC(CCC)C(=O)O [Valproic acid] | 97 (inactive)
CN(C)CCC(c1ccc(Br)cc1)c1ccccn1.O=C(O)C=CC(=O)O (single isomer, unassigned; (+)) [(+)-Brompheniramine maleate] | 113 (inactive)
C=CC1CN2CCC1CC2C(O)c1ccnc2ccc(OC)cc12.Cl.O (centres undefined) | 96.8 (inactive)
N[C@@H](Cc1ccc(O)c(I)c1)C(=O)O [3-Iodo-L-tyrosine] | 87.8 (inactive)
CC(N)=NCCC[C@H](N)C(=O)O.Cl [L-N5-(1-Iminoethyl)ornithine hydrochloride] | 92.8 (inactive)
Cc1cn2cc(C(=O)N(C)CCO)cc(N[C@@H]3CCOc4cccc(C)c43)c2n1 | 94 (inactive)
